According to PubChem BioAssay (NCATS):
Inconclusive results are not listed. Active and inactive are the calls of the source. Unless noted, calls follow the shape of the dose curve; as a rule, active = well fitted curve in the direction sought with a large enough effect; inconclusive = small, poorly fitted or top-dose-only effect, or another doubt; inactive = no such curve, though single readings can be large; an effect the other way counts as inactive or inconclusive.

Experiments:
[1] = molecular target: Lysosomal acid glucosylceramidase (Homo sapiens) (UniProt P04062); test: Glucocerebrosidase-p2 (AID 348; in the data active = potency below about 10 µM; also: potency is read from the fitted curve at half-maximal effect); conditions: purified GBA, blue fluorogenic substrate, 40 min
Chain of Lysosomal acid glucosylceramidase (Homo sapiens) (P04062 whole entry, looked up): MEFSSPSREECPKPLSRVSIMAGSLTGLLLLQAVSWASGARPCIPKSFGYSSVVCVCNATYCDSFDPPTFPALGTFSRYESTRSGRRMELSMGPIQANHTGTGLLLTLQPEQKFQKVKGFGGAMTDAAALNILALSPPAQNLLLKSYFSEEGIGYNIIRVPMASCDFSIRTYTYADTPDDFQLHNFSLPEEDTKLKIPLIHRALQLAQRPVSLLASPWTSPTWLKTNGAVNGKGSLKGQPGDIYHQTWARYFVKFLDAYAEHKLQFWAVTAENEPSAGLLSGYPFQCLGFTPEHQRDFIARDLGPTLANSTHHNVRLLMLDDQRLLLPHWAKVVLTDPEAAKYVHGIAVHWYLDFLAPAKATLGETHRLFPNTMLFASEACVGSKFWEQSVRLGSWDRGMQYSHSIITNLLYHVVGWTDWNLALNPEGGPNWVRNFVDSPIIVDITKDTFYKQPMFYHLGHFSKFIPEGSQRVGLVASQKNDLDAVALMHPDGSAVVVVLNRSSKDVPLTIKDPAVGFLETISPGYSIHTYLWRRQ
In short: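 Normal human glucocerebrosidase (0.2 nM) with blue fluorogenic substrate (80 uM final) in citrate/phosphate pH 5.9 with 10mM sodium taurocholate, 0.01% tween-20; 40 min RT, NaOH/glycine stop; fluorescence Ex 365/Em 440; AC50 from a titration from 0.6 nM upwards.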

[2] = AP1 Signaling Pathway (AID 357; active = well fitted curve in either direction with a large enough effect, not every such curve was filed as active;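 also: ME-180 reporter cells stimulated with EGF at its EC50 level; % is scaled to controls: 0 for no effect and ±100 for the full control effect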); conditions: ME-180 AP-1-bla reporter, EGF-induced, beta-lactamase ratio, 5 h; at 7.69 µM (top of the series) unless noted
In short: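 First, ME-180 AP-1-bla cells were cultured overnight at 37 °C in low-serum Opti-MEM. Next, titrated compounds with EC50 EGF were incubated 5 hours. Finally, CCF4 was added for 2.5 hours and the 460/530 nm ratio recorded.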

[3] = molecular target: Cytochrome P450 1A2 (Homo sapiens) (UniProt P05177); test: p450-cyp1a2 (AID 410; calls by dose curve; also: potency is read from the fitted curve at half-maximal effect)
In short: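 Read-out is luminescence from luciferin produced by CYP1A2 demethylation of Luciferin-ME (100uM, at Km). Detection reagent stopped the 60 min NADPH-dependent reaction; signals were normalized to 57 uM furafylline.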

[4] = NFAT Signaling Pathway (AID 444; active = well fitted curve in either direction with a large enough effect, not every such curve was filed as active;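 also: carbachol stimulus at about its EC50 of 1 µM final; % is scaled to controls: 0 for no effect and ±100 for the full control effect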); conditions: Jurkat NFAT-bla M1, carbachol, beta-lactamase ratio, 5 h; at 7.69 µM (top of the series) unless noted
In short: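 Read-out: CCF4 FRET ratio (460 nm/530 nm) after 1 h RT dye loading, used for %activity and AC50 from titration series. Cells: Jurkat NFAT-β-lactamase/M1 line, treated with compound plus 1 uM carbachol for 5 h, 37 °C.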

[5] = Stat Signaling Pathway (AID 446; active = well fitted curve in either direction with a large enough effect, not every such curve was filed as active;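 also: ME-180 cervical cancer cells given 40 pM IL-6 alongside compound; SIE-controlled beta-lactamase reporter measured as 460/530 nm FRET emission ratio; % is scaled to controls: 0 for no effect and ±100 for the full control effect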); conditions: ME-180 (cervical carcinoma) SIE beta-lactamase reporter, IL-6 stimulated, 5 h; at 7.69 µM (top of the series) unless noted
In short: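 Normalization used AC90 stimulation (300 pM IL-6) and AC90 inhibition (125 nM pan-JAK inhibitor at 40 pM IL-6). The underlying signal is SIE-driven beta-lactamase in ME-180 cells after 5 h IL-6 exposure with compound.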

[6] = molecular target: Glucocorticoid receptor (Homo sapiens) (UniProt P04150); test: GR-GFP Redistribution (AID 450;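 active = compounds whose dose series gives a full or clear partial fitted curve of increased nuclear translocation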; also: potency is read from the fitted curve at half-maximal effect); conditions: U2OS GR-GFP nuclear translocation, laser cytometry, 2 h
Chain of Glucocorticoid receptor (Homo sapiens) (P04150 whole entry, looked up, the tested form may be a part): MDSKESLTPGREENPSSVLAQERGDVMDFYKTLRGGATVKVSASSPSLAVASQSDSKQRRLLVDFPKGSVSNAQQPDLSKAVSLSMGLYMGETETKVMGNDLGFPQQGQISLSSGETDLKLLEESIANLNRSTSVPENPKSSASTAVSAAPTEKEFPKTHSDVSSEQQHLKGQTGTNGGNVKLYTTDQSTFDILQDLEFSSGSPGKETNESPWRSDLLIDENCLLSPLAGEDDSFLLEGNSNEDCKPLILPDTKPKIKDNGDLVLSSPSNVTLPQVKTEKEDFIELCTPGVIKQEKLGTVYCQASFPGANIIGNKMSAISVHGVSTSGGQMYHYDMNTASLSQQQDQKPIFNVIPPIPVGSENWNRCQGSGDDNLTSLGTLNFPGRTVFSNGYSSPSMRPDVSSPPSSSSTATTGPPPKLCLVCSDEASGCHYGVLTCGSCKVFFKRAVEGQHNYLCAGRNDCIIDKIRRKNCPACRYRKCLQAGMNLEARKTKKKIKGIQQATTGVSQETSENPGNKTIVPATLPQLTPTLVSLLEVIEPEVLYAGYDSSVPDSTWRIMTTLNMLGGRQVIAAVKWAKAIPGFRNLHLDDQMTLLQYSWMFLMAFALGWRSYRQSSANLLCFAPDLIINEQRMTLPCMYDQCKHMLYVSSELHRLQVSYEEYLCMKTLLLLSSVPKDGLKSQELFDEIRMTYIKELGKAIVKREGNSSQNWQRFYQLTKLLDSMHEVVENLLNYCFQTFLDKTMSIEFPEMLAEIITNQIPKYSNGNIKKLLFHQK

[7] = molecular target: Glucocorticoid receptor (Homo sapiens) (UniProt P04150); test: GR-EFC Redistribution (AID 451; calls by dose curve; also: potency is read from the fitted curve at half-maximal effect); conditions: CHO-K1 GR-EFC translocation, beta-gal luminescence, 2 h
In short: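 Translocation of GR-ED fusion to nuclear EA restores b-gal, read by luminescence after 1 h room-temperature detection. Engineered CHO-K1 biosensor cells, 1,000/well, exposed 2 h at 37 C to titrations up to 46 uM final.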

[8] = molecular target: Mitogen-activated protein kinase 10 (Mus musculus) (UniProt Q61831); test: JNK3 AlphaScreen Assay (AID 530; active = well fitted curve in either direction with a large enough effect, not every such curve was filed as active;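 also: kinase came from lysate of stimulated human HepG2 cells; signal reports phosphorylation of biotinylated GST-cJun 1-79 at Ser73 with 10 µM ATP; % is scaled to controls: 0 for no effect and ±100 for the full control effect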)
In short: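 Kinase buffer: 20 mM Tris-HCl pH 7.6, 10 mM MgCl2, 1 mM DTT, 0.1 mM Na3VO4, 0.01% Tween-20; ATP 10 uM. Substrate biotin-GST-cJun(1-79), enzyme from activated HepG2 lysates. Detection by Ser73 phospho-antibody AlphaScreen.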

[9] = molecular target: Cytochrome P450 3A4 (Homo sapiens) (UniProt P08684); test: qHTS Assay for Inhibitors and Substrates of Cytochrome P450 3A4 (AID 884); also: nearly all actives have a fitted effect of over 50% in size; also: potency is read from the fitted curve at half-maximal effect
Chain of Cytochrome P450 3A4 (Homo sapiens) (P08684 whole entry, looked up): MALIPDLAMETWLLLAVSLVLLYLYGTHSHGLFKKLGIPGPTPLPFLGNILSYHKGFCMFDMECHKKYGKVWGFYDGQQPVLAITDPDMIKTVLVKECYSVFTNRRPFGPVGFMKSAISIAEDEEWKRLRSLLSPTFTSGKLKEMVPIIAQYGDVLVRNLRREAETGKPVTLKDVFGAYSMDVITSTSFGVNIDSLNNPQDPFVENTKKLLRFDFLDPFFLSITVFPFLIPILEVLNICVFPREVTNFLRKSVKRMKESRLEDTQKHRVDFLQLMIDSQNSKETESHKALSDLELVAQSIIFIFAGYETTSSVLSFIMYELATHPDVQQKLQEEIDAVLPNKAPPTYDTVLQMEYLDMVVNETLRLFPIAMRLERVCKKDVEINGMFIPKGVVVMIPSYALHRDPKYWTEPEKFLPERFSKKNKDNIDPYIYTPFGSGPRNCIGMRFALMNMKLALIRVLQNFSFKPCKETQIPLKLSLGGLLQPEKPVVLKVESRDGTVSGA
In short: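 Luminescent readout of luciferin produced by CYP3A4 (20 nM) dealkylation of Luciferin-PPXE, 25 uM (its KM). NADPH-driven reaction ran 60 min at RT after 10 min compound preincubation; data scaled to 57 uM ketoconazole as 100% inhibition.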

[10] = molecular target: Cytochrome P450 3A4 (Homo sapiens) (UniProt P08684); test: qHTS Assay for Activators of Cytochrome P450 3A4 (AID 885); also: nearly all actives have a fitted effect of over 65% in size
In short: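 Human CYP3A4 dealkylates Luciferin-PPXE to luciferin, which luciferase detection converts to light. Substrate was at its KM (25uM), buffer 200mM KPO4, reaction 60 min at RT.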

[11] = molecular target: Cytochrome P450 2D6 (Homo sapiens) (UniProt P10635); test: qHTS Assay for Inhibitors and Substrates of Cytochrome P450 2D6 (AID 891); also: potency is read from the fitted curve at half-maximal effect; nearly all actives have a fitted effect of over 60% in size
In short: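 Luminescent read-out of luciferin formed by 5 nM human CYP2D6 demethylating 30 uM Luciferin-ME EGE (Km level) over 60 min at room temperature after NADPH regeneration addition. Data normalized to full inhibition by 1.43 uM quinidine.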

[12] = molecular target: Cytochrome P450 2C19 (Homo sapiens) (UniProt P33261); test: qHTS Assay for Inhibitors and Substrates of Cytochrome P450 2C19 (AID 899); also: potency is read from the fitted curve at half-maximal effect; nearly all actives have a fitted effect of over 60% in size
In short: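 5nM enzyme + 10uM Luciferin-H EGE (=KM), 50mM KPO4; cpd pin-transferred, 10 min 37C; NADPH regen, 60 min 37C; stopped w/ luciferin detection reagent, 20 min; luminescence. Normalized to 57uM ketoconazole (AC100).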

[13] = Confirmation and Secondary Assay for Modulators of Hemoglobin Beta Chain Splicing at IVS2 654 locus (AID 910);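 also: HeLa cells stably carrying EGFP split by mutant beta-globin IVS2-654 intron; per-well total GFP intensity by laser scanning cytometry after 2-day treatment; % of control where 0% means no effect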
In short: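 Readout: per-well total peak green fluorescence (488 nm ex, 500–520 nm em) from objects 5–250 µm, reflecting correct splicing of an EGFP-654 reporter. Compounds were applied for 2 days at 37 °C to overnight-plated HeLa EGFP-654 cells; controls were DMSO and 500 nM IVS2-654 PNA.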

[14] = Confirmation and Secondary Assay for Modulators of Hemoglobin Beta Chain Splicing at IVS2 705 locus (AID 930);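 also: HeLa cells stably expressing the EGFP-705 splicing reporter; GFP fluorescence per well restored by corrected splicing of the IVS2-705 intron in EGFP; % of control where 0% means no effect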
In short: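 First, HeLa EGFP-705 cells are seeded at 500/well in Optimem with 2% FCS and left overnight. Next, compound or DMSO is added for 2 days. Finally wells are laser-scanned and total peak GFP intensity scored.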

[15] = qHTS Assay for Lipid Storage Modulators (AID 1519; calls by dose curve); conditions: Drosophila S3 cells, BODIPY lipid droplet/cell ratio, laser cytometry, cells loaded with oleic acid; for activity change, negative = inhibition: at 57.5 µM (top of the series)
In short: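 Cells seeded at 5,000 per well were treated with compounds over a concentration series and loaded with oleic acid (400 uM, as added). Lipid droplet fluorescence (488 nm excitation, 500-530 nm channel) was read by laser-scanning cytometry and normalized to 20 uM Triacsin C.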

[16] = molecular target: Rap guanine nucleotide exchange factor 3 (Homo sapiens) (UniProt O95398); test: Confirmatory qHTS for agonist of cAMP-regulated guanine nucleotide exchange factor 3 (EPAC1) (AID 1645881);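 also: EPAC1 catalysed release of BODIPY-GDP from Rap1B seen as fluorescence loss; 100% = effect of cAMP agonist control; nearly all actives have a fitted effect of over 75% in size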
Chain of Rap guanine nucleotide exchange factor 3 (Homo sapiens) (O95398 whole entry, looked up): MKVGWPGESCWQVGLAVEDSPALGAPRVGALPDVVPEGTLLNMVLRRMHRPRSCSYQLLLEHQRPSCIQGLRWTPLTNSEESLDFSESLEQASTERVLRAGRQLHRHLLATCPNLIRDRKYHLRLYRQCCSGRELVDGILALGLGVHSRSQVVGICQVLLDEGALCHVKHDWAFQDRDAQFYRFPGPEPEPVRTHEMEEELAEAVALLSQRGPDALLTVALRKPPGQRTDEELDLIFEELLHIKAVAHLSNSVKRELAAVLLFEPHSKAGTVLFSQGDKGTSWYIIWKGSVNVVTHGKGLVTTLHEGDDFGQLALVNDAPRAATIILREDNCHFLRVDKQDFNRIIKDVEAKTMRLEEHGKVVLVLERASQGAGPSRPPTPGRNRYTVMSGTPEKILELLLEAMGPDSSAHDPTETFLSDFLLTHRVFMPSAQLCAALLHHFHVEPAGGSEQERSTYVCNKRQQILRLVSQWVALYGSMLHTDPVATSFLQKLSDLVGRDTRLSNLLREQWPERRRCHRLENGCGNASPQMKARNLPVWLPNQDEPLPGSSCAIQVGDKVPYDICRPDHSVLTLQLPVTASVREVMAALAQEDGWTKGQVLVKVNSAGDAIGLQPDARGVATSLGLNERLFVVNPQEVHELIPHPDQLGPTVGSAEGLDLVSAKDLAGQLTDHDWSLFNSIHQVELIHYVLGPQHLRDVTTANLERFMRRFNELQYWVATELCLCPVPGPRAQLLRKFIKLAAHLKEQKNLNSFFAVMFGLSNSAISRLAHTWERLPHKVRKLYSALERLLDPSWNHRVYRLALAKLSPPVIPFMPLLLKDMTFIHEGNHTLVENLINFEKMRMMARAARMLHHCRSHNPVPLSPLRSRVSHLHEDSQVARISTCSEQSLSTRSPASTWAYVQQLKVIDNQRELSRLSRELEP

[17] = molecular target: Rap guanine nucleotide exchange factor 4 (Homo sapiens) (UniProt Q8WZA2); test: Confirmatory qHTS for agonist of cAMP-regulated guanine nucleotide exchange factor 4 (EPAC2) (AID 1645884);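 also: nucleotide exchange releases bodipy-GDP from Rap1 and this lowers its fluorescence; % is scaled to controls: 0 for no effect and ±100 for the full control effect; nearly all actives have a fitted effect of over 65% in size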
Chain of Rap guanine nucleotide exchange factor 4 (Homo sapiens) (Q8WZA2 whole entry, looked up): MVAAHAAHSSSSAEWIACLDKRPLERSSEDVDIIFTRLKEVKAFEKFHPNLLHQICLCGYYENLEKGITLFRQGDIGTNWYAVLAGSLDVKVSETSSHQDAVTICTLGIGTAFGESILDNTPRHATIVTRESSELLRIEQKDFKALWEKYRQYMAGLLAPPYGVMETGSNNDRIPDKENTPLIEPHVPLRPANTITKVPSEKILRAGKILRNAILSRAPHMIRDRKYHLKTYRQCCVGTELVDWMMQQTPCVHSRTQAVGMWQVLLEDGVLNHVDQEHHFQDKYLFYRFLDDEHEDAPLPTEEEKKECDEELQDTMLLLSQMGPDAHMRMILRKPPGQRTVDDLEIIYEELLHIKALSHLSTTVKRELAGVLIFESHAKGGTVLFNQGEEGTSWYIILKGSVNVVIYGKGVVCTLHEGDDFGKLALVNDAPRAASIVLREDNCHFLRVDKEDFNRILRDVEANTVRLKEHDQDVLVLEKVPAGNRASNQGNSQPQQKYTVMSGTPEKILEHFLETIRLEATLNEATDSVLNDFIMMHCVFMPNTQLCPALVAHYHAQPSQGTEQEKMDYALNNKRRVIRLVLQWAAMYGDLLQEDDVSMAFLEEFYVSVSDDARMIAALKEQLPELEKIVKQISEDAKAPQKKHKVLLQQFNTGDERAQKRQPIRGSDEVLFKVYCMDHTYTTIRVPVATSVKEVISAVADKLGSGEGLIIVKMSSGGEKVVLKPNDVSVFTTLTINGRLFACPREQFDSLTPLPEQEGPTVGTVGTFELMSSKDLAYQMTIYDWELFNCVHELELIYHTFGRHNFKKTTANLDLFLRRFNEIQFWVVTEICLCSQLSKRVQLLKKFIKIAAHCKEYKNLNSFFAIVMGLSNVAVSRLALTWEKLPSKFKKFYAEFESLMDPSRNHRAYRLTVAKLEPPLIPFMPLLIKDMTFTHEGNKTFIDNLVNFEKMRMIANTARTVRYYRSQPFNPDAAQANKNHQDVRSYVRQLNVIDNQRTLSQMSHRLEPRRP

[18] = molecular target: Rap guanine nucleotide exchange factor 4 (Homo sapiens) (UniProt Q8WZA2); test: Confirmatory qHTS for antagonist of cAMP-regulated guanine nucleotide exchange factor 4 (EPAC2) (AID 1645885); also: nearly all actives have a fitted effect of over 25% in size; also: potency is read from the fitted curve at half-maximal effect
[19] = molecular target: DNA dC->dU-editing enzyme APOBEC-3G (Homo sapiens) (UniProt Q9HC16); test: qHTS for inhibitors of Vif-A3G interactions: Validation (AID 588379); also: 0% is about no effect
In short: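 Yellow fluorescence (Ex 488, Em 500-530) of Vif-coexpressing HeLa A3G-eYFP cells, scanned by Acumen cytometer, reports blocked A3G degradation. Cells plated at 700/well overnight at 37 deg C before compound addition, then a further overnight compound incubation at 37 deg C.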

[20] = molecular target: Ubiquitin carboxyl-terminal hydrolase 1 (Homo sapiens) (UniProt O94782); test: Inhibitors of USP1/UAF1: Pilot qHTS (AID 504865); also: nearly all actives have a fitted effect of over 35% in size; also: potency is read from the fitted curve at half-maximal effect
Chain of Ubiquitin carboxyl-terminal hydrolase 1 (Homo sapiens) (O94782 whole entry, looked up): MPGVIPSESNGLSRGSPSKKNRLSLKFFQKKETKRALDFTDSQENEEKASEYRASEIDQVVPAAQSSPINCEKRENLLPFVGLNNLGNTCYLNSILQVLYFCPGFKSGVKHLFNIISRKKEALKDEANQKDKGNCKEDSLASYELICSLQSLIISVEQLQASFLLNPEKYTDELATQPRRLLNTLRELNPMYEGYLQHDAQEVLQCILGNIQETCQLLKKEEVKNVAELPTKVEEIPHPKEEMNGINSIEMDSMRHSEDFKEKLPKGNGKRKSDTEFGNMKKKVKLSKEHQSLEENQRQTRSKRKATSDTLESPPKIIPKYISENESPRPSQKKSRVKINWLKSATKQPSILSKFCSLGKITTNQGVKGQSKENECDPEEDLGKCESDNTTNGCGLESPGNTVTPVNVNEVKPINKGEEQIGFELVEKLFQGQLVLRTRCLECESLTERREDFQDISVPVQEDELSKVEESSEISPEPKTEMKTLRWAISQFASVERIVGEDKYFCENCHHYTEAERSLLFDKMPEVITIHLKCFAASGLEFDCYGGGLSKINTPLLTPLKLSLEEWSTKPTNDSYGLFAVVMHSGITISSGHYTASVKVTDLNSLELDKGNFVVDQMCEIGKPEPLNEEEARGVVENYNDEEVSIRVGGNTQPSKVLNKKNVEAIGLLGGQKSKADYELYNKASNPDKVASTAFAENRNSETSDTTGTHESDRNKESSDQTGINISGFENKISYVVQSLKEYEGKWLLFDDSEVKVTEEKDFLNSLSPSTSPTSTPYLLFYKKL
In short: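 In 50mM HEPES pH 7.8 containing 0.5mM EDTA, 1mM TCEP, 0.1 mg/ml BSA and 0.01% Tween-20, 1nM USP1/UAF1 is exposed to compound for 15 min, then Ub-Rho (150nM final) is added and fluorescence is read over time.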

[21] = molecular target: Dual specificity protein kinase CLK4 (Homo sapiens) (UniProt Q9HAZ1); test: qHTS Assay for Inhibitors of CDC-like Kinase 4 (Kinase-Glo Assay) (AID 1770); also: potency is read from the fitted curve at half-maximal effect; nearly all actives have a fitted effect of over 65% in size
Chain of Dual specificity protein kinase CLK4 (Homo sapiens) (Q9HAZ1 whole entry, looked up): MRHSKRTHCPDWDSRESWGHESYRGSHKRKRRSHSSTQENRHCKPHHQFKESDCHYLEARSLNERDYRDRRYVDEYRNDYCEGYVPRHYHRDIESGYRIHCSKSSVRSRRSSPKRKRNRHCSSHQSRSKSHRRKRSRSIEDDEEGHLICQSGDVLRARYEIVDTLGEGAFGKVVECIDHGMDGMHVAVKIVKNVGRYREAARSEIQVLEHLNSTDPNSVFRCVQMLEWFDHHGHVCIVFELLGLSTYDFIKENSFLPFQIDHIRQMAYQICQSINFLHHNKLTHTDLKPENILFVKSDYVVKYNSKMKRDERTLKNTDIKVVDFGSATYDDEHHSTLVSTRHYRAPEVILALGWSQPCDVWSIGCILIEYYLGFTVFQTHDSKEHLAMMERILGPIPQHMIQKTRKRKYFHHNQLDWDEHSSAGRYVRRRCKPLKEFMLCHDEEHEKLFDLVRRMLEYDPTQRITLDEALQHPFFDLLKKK
In short: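 Substrate mix (RS peptide 100 uM, ATP 1 uM) dispensed, compound pinned in, then Clk4 added to 25 nM final. Incubated 4.5 h at RT; Kinase-Glo reagent added, luminescence read after 5 min.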

[22] = molecular target: Dual specificity protein kinase CLK4 (Homo sapiens) (UniProt Q9HAZ1); test: qHTS Assay for Inhibitors of CDC-like Kinase 4 (ADP-FP Assay) (AID 1795); also: potency is read from the fitted curve at half-maximal effect; nearly all actives have a fitted effect of over 60% in size
In short: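 Clk4 6.25 nM; RS peptide 100 uM; ATP 1 uM; 25 mM Tris pH 7.5, 10 mM MgCl2; 1 h reaction. ADP detected via antibody/orange tracer FP displacement; TG003 positive control.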

[23] = molecular target: Rap guanine nucleotide exchange factor 3 (Homo sapiens) (UniProt O95398); test: Confirmatory qHTS for antagonist of cAMP-regulated guanine nucleotide exchange factor 3 (EPAC1) (AID 1645880);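 also: plate controls were DMSO only for no effect and full effect of the ATA control for full effect; nearly all actives have a fitted effect of over 55% in size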
In short: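 Released BODIPY-GDP fluoresces less than Rap1-bound BODIPY-GDP; the signal is followed at 480/540 nm at 5-min intervals over 30 min, after 5 min at room temperature. Reactions contain 100 nM EPAC1, 250 nM RAP1B-BODIPY-GDP and 50 uM GDP; results are normalized to ATA and DMSO.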

[24] = molecular target: Rap guanine nucleotide exchange factor 3 (Homo sapiens) (UniProt O95398); test: Counterscreen qHTS for antagonist of cAMP-regulated guanine nucleotide exchange factor 3 (EPAC1) (AID 1645888); also: % of control where 0% means no effect
In short: (§1)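 Rap1B-BODIPY-GDP 250 nM + GDP 50 uM; cpds 7-pt, final 9.74 nM–152 uM (activator mode) or from 7.32 nM upwards (inhibitor mode); RT; FI 480/540 nm at 5 and 30 min, then ± cAMP, reread.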

[25] = molecular target: Rap guanine nucleotide exchange factor 3 (Homo sapiens) (UniProt O95398); test: Counterscreen qHTS for agonist of cAMP-regulated guanine nucleotide exchange factor 3 (EPAC1) (AID 1645889); also: % of control where 0% means no effect; nearly all actives have a fitted effect of over 40% in size
In short: as §1

[26] = measured here: cell count channel max response
[27] = measured here: lipid channel max response

COc1cccc(-c2cncnc2NCc2ccc(OC)cc2OC)c1
8.96%: max response [15, 27]
3.12%: max response [15, 26]
active: Potency [3] 3.98 µM | Potency [9] 0.501 µM | Potency [11] 7.94 µM | Potency [12] 1.26 µM | Potency [18] 44.1 µM
inactive: Potency [1] > 11.4 µM | activity change, negative = inhibition [2] -7.15% | activity change, negative = inhibition [4] -10.1% | activity, negative = inhibition [5] -6.14% | Potency [6] > 46 µM | Potency [7] > 46 µM | Potency [8] | Potency [10] | Potency [13] | outcome [14] | activity change, negative = inhibition [15] 7.71% | Potency [16] | Potency [17]

O=c1cc(-c2ccc(O)c(O)c2)oc2cc(OC3OC(CO)C(O)C(O)C3O)cc(O)c12 (stereo not given)
inactive: Potency [9] | activity change, negative = inhibition [15] 7.95% | outcome [19] | Potency [16] | Potency [17] | Potency [18]
11.2%: max response [15, 27]
6.89%: max response [15, 26]

O=C1CC[C@@]23/C=C/C(=O)NCCCCNCCCNC(=O)/C=C/c4ccc(c2c4)OC3C1 (stereo not given in full)
inactive: Potency [10] | Potency [13] | outcome [14] | activity change, negative = inhibition [15] 2.57% | Potency [20] | Potency [16] | Potency [17] | Potency [18]
1.79%: max response [15, 27]
7.49%: max response [15, 26]

Cc1ccccc1-c1ccc2ncnc(N(C)Cc3ccco3)c2c1
20.6%: max response [15, 26]
active: Potency [21] 14.1 µM | Potency [22] 12.6 µM | Potency [18] 31.2 µM
inactive: Potency [1] > 11.4 µM | activity change, negative = inhibition [2] -8.93% | activity change, negative = inhibition [4] -28.4% | activity, negative = inhibition [5] -13.4% | Potency [6] > 46 µM | Potency [7] > 46 µM | Potency [8] | activity change, negative = inhibition [15] 2.17% | Potency [20] | Potency [16] | Potency [17]
23.2%: max response [15, 27]

COc1ccc(-c2cc(=O)c3c(OC)c(OC)c(OC)c(OC)c3o2)cc1
inactive: Potency [10] | Potency [13] | outcome [14] | activity change, negative = inhibition [15] -5.75% | Potency [23] | Potency [16] | activity change, negative = inhibition [24] -8.95% [at 30.8 µM] | outcome [25]
-24.9%: max response [15, 27]
-19.4%: max response [15, 26]
active: Potency [9] 12.6 µM

O=c1c(-c2ccccc2)coc2cc(O)cc(O)c12
inactive: Potency [10] | outcome [14] | activity change, negative = inhibition [15] 13.9% | Potency [16] | Potency [17] | Potency [18]
-5.73%: max response [15, 26]
active: Potency [9] 20 µM | Potency [20] 56.2 µM
7.42%: max response [15, 27]
